Data taken from PubChem BioAssay (NCATS).
Results filed as inconclusive are left out. Where a call stands in place of a potency, no number is given. Activity calls are given as the source filed them. Calls come from the whole dose curve; as a rule, active = well fitted curve in the direction sought with a large enough effect; inconclusive = small, poorly fitted or top-dose-only effect, or another doubt; inactive = no such curve, though single readings can be large; an effect the other way counts as inactive or inconclusive.

Legend:
[1] = qHTS for Inhibitors of Ubiquitin-specific Protease USP2a Using CHOP2 as the Reporter: K633 Counterscreen (AID 652168); note: series mostly up to about 57 µM
In short: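 Cell-free interference counterscreen without USP2a: compounds pinned into enzyme-free buffer (20 mM Tris pH 8, 2 mM beta-mercaptoethanol, 0.05% Chaps), then DiUb K48-4IQF substrate added (100 nM stock); fluorescence read kinetically, Ex 525/Em 598.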

[2] = qHTS for Inhibitors of Ubiquitin-specific Protease USP2a Using CHOP2 as the Reporter: Cytotox Assay (AID 652170); note: nearly all actives have a fitted effect of over 70% in size; note: potency is the fitted concentration of half-maximal effect
In short: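 HCT116 human colon cancer cells, 600 per well in DMEM with 10% FBS, exposed to compounds for 72 hr at 37 deg C. ATP measured by CellTiter-Glo luminescence, normalized to DMSO cells and no-cell background.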

[3] = target: Ubiquitin carboxyl-terminal hydrolase 2 (Homo sapiens) (UniProt O75604); assay: qHTS for Inhibitors of Ubiquitin-specific Protease USP2a Using CHOP2 as the Reporter: K484 Substrate (AID 652173);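 note: cleavage of internally quenched K48 di-ubiquitin substrate measured as rising fluorescence over time; nearly all actives have a fitted effect of over 70% in size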; note: potency is the fitted concentration of half-maximal effect
In short: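 USP2 (dispensed at 5 nM) was pinned with compounds, then DiUb K48 internally quenched fluorescent substrate (dispensed at 100 nM) was added. The buffer was 20 mM Tris pH 8, 2 mM beta-mercaptoethanol and 0.05% CHAPS. Cleavage was read kinetically as rising fluorescence, Ex 525/Em 598.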

[4] = target: Calcium and integrin-binding protein 1 (Homo sapiens) (UniProt Q99828); assay: Primary qHTS for Identification of Calcium Integrin Binding Protein 1 (CIB1) Competitor (AID 1508620);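 note: GST tagged CIB1 binding a fluorescein labelled alphaIIb integrin peptide tracer; top concentration of the series differs between compounds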
In short: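 Fluorescence polarization competition: GST-tagged CIB1 (1 uM final) preincubated with compound 15 min at room temperature, then FITC-labelled alphaIIb peptide (100 nM final) added. After 15 min at room temperature, polarization read at Ex 480/Em 540.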

Ubiquitin carboxyl-terminal hydrolase 2 (Homo sapiens), sequence (O75604 whole entry, looked up): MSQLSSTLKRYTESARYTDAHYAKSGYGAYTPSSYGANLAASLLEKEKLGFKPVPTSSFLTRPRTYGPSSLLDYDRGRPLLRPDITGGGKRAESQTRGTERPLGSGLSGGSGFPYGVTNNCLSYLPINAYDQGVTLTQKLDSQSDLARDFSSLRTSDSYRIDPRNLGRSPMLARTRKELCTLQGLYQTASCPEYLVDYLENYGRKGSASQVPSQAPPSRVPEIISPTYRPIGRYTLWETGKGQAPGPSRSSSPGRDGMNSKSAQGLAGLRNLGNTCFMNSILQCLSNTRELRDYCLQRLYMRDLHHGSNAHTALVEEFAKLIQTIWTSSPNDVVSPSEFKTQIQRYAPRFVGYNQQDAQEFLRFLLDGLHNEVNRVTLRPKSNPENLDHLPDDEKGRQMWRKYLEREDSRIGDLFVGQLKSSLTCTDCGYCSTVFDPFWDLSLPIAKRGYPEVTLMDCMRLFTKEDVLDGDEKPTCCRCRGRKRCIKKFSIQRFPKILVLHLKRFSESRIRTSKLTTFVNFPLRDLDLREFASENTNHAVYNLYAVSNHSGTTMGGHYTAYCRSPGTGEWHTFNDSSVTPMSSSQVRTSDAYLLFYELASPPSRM
Calcium and integrin-binding protein 1 (Homo sapiens), sequence (Q99828 whole entry, looked up): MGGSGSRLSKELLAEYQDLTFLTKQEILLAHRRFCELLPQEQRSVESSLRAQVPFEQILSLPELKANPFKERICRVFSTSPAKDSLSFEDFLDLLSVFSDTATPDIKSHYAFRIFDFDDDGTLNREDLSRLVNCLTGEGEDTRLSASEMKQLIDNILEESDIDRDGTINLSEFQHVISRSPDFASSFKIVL

SMILES	outcome [1]	Potency [2]	Potency [3]	Potency [4]
O=C(Nc1ccc(S(=O)(=O)Nc2nc(-c3ccccc3)cs2)cc1)c1ccc2ccccc2c1	inactive	inactive	2.43 µM (active)	inactive
Cc1ccc(S(=O)(=O)Nc2cnccc2C(=O)Nc2ccc(-c3nc4ccccc4[nH]3)cc2)cc1	inactive	inactive	2.17 µM (active)	inactive
O=C(Nc1ccc([S+](=O)([O-])Nc2nccs2)cc1)c1ccn[nH]1	inactive	inactive	inactive	inactive
Cc1ccc([S+](=O)([O-])n2cc(Cc3ccc(-c4ccccc4)cc3)c3ccccc32)cc1	inactive	inactive	inactive	inactive
CC(=O)Nc1ccc(S(=O)(=O)Nc2nccs2)cc1	inactive	inactive	inactive	inactive
O=S(=O)(Nc1nc(CN2CCOCC2)nc2sc3c(c12)CCCC3)c1ccc2ccccc2c1	inactive	inactive	24.3 µM (active)	inactive
O=C(Cc1nc2ccc(Cl)cc2[nH]1)Nc1ccc(S(=O)(=O)Nc2nccs2)cc1	inactive	inactive	30.6 µM (active)	inactive
COc1cc(NS(=O)(=O)c2ccc(C)cc2)c(C(=O)Nc2nc(-c3ccccc3)cs2)cc1OC	inactive	inactive	2.17 µM (active)	inactive
O=C(Nc1ccc([S+](=O)([O-])Nc2nccs2)cc1)c1ncn[nH]1	inactive	inactive	inactive	inactive
Cc1ccc(S(=O)(=O)NCCC(=O)Nc2nc(-c3ccccc3)cs2)cc1	inactive	inactive	19.3 µM (active)	inactive
Cc1ccc(-c2csc(NC(=O)c3ccccc3NS(=O)(=O)c3ccc(C)cc3)n2)cc1	inactive	16.6 µM (active)	1.93 µM (active)	inactive
COc1cccc(NC(=O)c2cc(-c3ccc(C)c(C)c3)nc3ccccc23)c1	inactive	inactive	9.68 µM (active)	inactive
Cc1cccc(NC(=O)c2cc(-c3ccc(C)c(C)c3)nc3ccccc23)c1	inactive	inactive	inactive	inactive
COC(=O)c1ccc(NC(=O)c2cc(-c3ccc(C)c(C)c3)nc3ccccc23)cc1	inactive	inactive	19.3 µM (active)	inactive
Cc1ccc(S(=O)(=O)Nc2cc(F)c(F)cc2C(=O)Nc2nc(-c3ccccc3)cs2)cc1	inactive	2.96 µM (active)	0.863 µM (active)	inactive
Cc1ccc(S(=O)(=O)Nc2cc(C)ccc2C(=O)Nc2nc(-c3ccccc3)cs2)cc1	inactive	14.8 µM (active)	1.53 µM (active)	inactive
Cc1ccc(S(=O)(=O)Nc2ccccc2C(=O)Nc2nc(-c3ccc(Cl)cc3)cs2)cc1	inactive	8.33 µM (active)	1.93 µM (active)	inactive
CC(C)(C)OC(=O)N1CCC(C(=O)Nc2ccc([S+](=O)([O-])Nc3nccs3)cc2)CC1	inactive	inactive	inactive	inactive
Clc1nc(CN2CCOCC2)nc2sc3c(c12)CCCC3	inactive	inactive	inactive	inactive
O=C(Nc1ccc(S(=O)(=O)Nc2nccs2)cc1)c1ccncc1	inactive	inactive	inactive	inactive
Cc1ccc(-c2cc(C(=O)Nc3ccc(-c4nn[nH]n4)cc3)c3ccccc3n2)cc1C	inactive	inactive	4.85 µM (active)	inactive

SMILES	outcome [1]	Potency [2]	Potency [3]	Potency [4]
Cc1ccc(-c2cc(C(=O)Nc3ccccc3C)c3ccccc3n2)cc1C		inactive	21.7 µM (active)	inactive
O=C(Nc1ccc(S(=O)(=O)Nc2nccs2)cc1)C1CCC2(CCC2)CC1		inactive	24.3 µM (active)	inactive
CCCC1CCC(C(=O)Nc2ccc(S(=O)(=O)Nc3nccs3)cc2)CC1 (stereo not drawn)	inactive	inactive	10.9 µM (active)	inactive
Cc1ccc(-c2cc(C(=O)NCc3ccccc3)c3ccccc3n2)cc1C		inactive	13.7 µM (active)	inactive
O=C(Cc1ccc2ccccc2c1)Nc1ccc(S(=O)(=O)Nc2nccs2)cc1		inactive	12.2 µM (active)	inactive
Cc1ccc(-c2cc(C(=O)N(C)c3ccccc3)c3ccccc3n2)cc1C		inactive	21.7 µM (active)	inactive
Cc1ccc([S+](=O)([O-])n2cc(-c3ccc(-c4ccccc4)cc3)c3ccccc32)cc1	inactive	inactive	inactive	inactive
Cc1ccc(S(=O)(=O)Nc2cnccc2C(=O)Nc2nc(C3CCC3)cs2)cc1	inactive		17.2 µM (active)	inactive
Cc1ccc(-c2cc(C(=O)Nc3ccc(-n4cncn4)cc3)c3ccccc3n2)cc1C		inactive	7.69 µM (active)	inactive
Cc1ccc(S(=O)(=O)n2cc(C(=O)Nc3nc(-c4ccccc4)cs3)c3ccccc32)cc1		inactive	6.11 µM (active)	inactive
CCOC(=O)C1CCC(C(=O)Nc2ccc([S+](=O)([O-])Nc3nccs3)cc2)CC1 (stereo not drawn)	inactive	inactive	inactive	inactive
CCC1CCC(C(=O)Nc2ccc(S(=O)(=O)Nc3nccs3)cc2)CC1 (stereo not drawn)		inactive	27.3 µM (active)	inactive
CC1CCC(C(=O)Nc2ccc([S+](=O)([O-])Nc3nccs3)cc2)CC1 (stereo not drawn)	inactive	inactive	inactive	inactive
CCCCCN1CCC(C(=O)Nc2ccc([S+](=O)([O-])Nc3nccs3)cc2)CC1	inactive	inactive	inactive	inactive
COc1ccc(-c2csc(NC(=O)c3ccccc3NS(=O)(=O)c3ccc(C)cc3)n2)cc1	inactive	18.7 µM (active)	2.73 µM (active)	inactive
Cc1ccc(S(=O)(=O)Nc2ccc(C(=O)Nc3nc(-c4ccccc4)cs3)c(Cl)c2)cc1		14.8 µM (active)	1.93 µM (active)	inactive
Cc1ccc(S(=O)(=O)Nc2cccc(C(=O)Nc3nc(-c4ccccc4)cs3)c2Cl)cc1		11.8 µM (active)	3.43 µM (active)	inactive
Cc1ccc(S(=O)(=O)Nc2ccccc2C(=O)Nc2nccs2)cc1	inactive		24.3 µM (active)	inactive
Cc1ccc(-c2cc(C(=O)Nc3nc4ccccc4s3)c3ccccc3n2)cc1C		inactive	21.7 µM (active)	inactive
COc1ccc(NS(=O)(=O)c2ccc(C)cc2)c(C(=O)Nc2nc(-c3ccccc3)cs2)c1	inactive		2.73 µM (active)	inactive
COc1ccc(NS(=O)(=O)c2ccc(C)cc2)cc1C(=O)Nc1nc(-c2ccccc2)cs1		inactive	3.43 µM (active)	inactive

SMILES	outcome [1]	Potency [2]	Potency [3]	Potency [4]
O=S(=O)(Nc1nc(CN2CCOCC2)nc2sc3c(c12)CCC3)c1ccc2c(c1)OCCO2	inactive	inactive	inactive	inactive
Cc1ccc(S(=O)(=O)n2cc(C(=O)Nc3ccc(-c4ccccc4)cc3)c3ccccc32)cc1	inactive	inactive	21.7 µM (active)	inactive
Cc1ccc(S(=O)(=O)Nc2ccccc2C(=O)Nc2ccc(-c3ccccc3)cc2)cc1		13.2 µM (active)	2.43 µM (active)	inactive
Cc1ccc(S(=O)(=O)Nc2cnccc2C(=O)Nc2nc(-c3ccc(Cl)c(Cl)c3)cs2)cc1	inactive		3.06 µM (active)	inactive
COc1ccc(C(=O)Nc2nc(-c3ccccc3)cs2)cc1NS(=O)(=O)c1ccc(C)cc1		inactive	3.06 µM (active)	inactive
COc1ccc(Cl)cc1C(=O)Nc1nc(-c2ccccc2)cs1		inactive	9.68 µM (active)	inactive
Cc1cccc2c(C(=O)O)cc(Cl)nc12	inactive	inactive	inactive	inactive
Cc1ccc(S(=O)(=O)Nc2cc(Br)ccc2C(=O)Nc2nc(-c3ccccc3)cs2)cc1	inactive		1.09 µM (active)	inactive
Cc1ccc(S(=O)(=O)Nc2ccc(F)cc2C(=O)Nc2nc(-c3ccccc3)cs2)cc1		14.8 µM (active)	1.93 µM (active)	inactive
Cc1ccc(-c2cc(C(=O)Nc3ncco3)c3ccccc3n2)cc1C		1.32 µM (active)	3.06 µM (active)	inactive
Cc1ccc(S(=O)(=O)Nc2ccccc2C(=O)Nc2nc(-c3ccccc3)co2)cc1		5.9 µM (active)	2.73 µM (active)	inactive
Cc1ccc(-c2cc(C(=O)Nc3ccccc3)c3ccccc3n2)cc1C	inactive	inactive	24.3 µM (active)	inactive
O=C(Nc1nc(-c2ccccc2)cs1)c1ccccc1-n1cnnn1		inactive		inactive
Cc1ccc(S(=O)(=O)Nc2ccncc2C(=O)Nc2nc(-c3ccccc3)cs2)cc1	inactive		4.85 µM (active)	inactive
Cc1ccc(-c2cc(C(=O)Nc3ccc(-c4noc(=O)[nH]4)cc3)c3ccccc3n2)cc1C	inactive		4.32 µM (active)	inactive
Cc1ccc(-c2cc(C(=O)Nc3ccc(S(=O)(=O)Nc4ccc(C#N)cc4)cc3)c3ccccc3n2)cc1C		inactive	3.06 µM (active)	inactive
COc1cc(Cl)ccc1C(=O)Nc1nc(-c2ccccc2)cs1		inactive	13.7 µM (active)	inactive
COc1cccc(NS(=O)(=O)c2ccc(C)cc2)c1C(=O)Nc1nc(-c2ccccc2)cs1		inactive	4.32 µM (active)	inactive
Cc1ccc(-c2cc(C(=O)Nc3ccc(S(=O)(=O)NCc4nccs4)cc3)c3ccccc3n2)cc1C		inactive	3.43 µM (active)	inactive
